Calls of active or inactive are those of the source. How the source made its calls: active means hit-call score of the fitted dose curve at least 0.9, where 1 is the maximum; inactive means score below 0.9.
System: not listed separately
Assay: ATG_SREBP_CIS: Attagene CIS-FACTORIAL HepG2 Assay for human Sterol Regulatory Element Binding (SREBP) (AID 2282962)
Conditions: HepG2 Attagene cis-factorial SREBP reporter, mRNA; actives raise or lower the signal
Outline: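 Endogenous factor activity is measured in HepG2 through multiplexed reporter units under cis-element control. Following a 24 h incubation, reporter transcripts are reverse-transcribed, PCR-amplified and sized by capillary electrophoresis; activity is fitted in both directions relative to DMSO.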

outcome, inactive:
CCCCNC(=O)NS(=O)(=O)c1ccc(N)cc1
CCOC(=O)c1ccccc1OC
CCCCCCCCCCN
CC(C)(CO)[N+](=O)[O-]
CC1(C)C(=O)N(Br)C(=O)N1Cl
COc1ccc(O)cc1
CC(=O)Nc1ccc(CC(=O)O)cc1
CC(C)C1CCC(O)CC1 (stereo unspecified)
C=C(C)C(=O)O
CCCCCNCCCCC
COc1cc(C=O)ccc1OC(=O)C(C)C
O=C[C@H](O)[C@H](O)[C@H](O)CO
CCCCOCCOCCOCCOCCO
CCCCCCOC(=O)CCCCC
COC(C)CCO (stereo unspecified)
C=C(C)[C@@H]1CC[C@@H](C)C[C@@H]1O
Cc1ccc(C(C)C)cc1O
CC(=O)[O][Al][O]C(C)=O
CCCCCCCCCCCCCCCC(=O)O
CC(=O)c1c(C)cc(C(C)(C)C)cc1C
Nc1nc2ccc([N+](=O)[O-])cc2s1
CCCCCCCCCCCCCOS(=O)(=O)O
CCCCN
CC(C)=CCO
C=C(C)C(=O)Nc1ccc(Cl)c(Cl)c1
O=S(=O)(O)NC1CCCCC1
CC(C)C(C)(C)C(C)(C)C(C)(C)S
C=C(C)C1CCC(C)CC1O (stereo unspecified)
CC(C)[C@@H]1CC[C@@H](C)CC1=O
O=c1[nH]c(=O)n([C@H]2CCCO2)cc1F

AC50, active:
CCCCCCCCCCCCCCCC(=O)OC[C@H](O)[C@H]1OC(=O)C(O)=C1O 100 µM
C=C(C)C(=O)O[C@H]1C[C@@H]2CC[C@@]1(C)C2(C)C 175 µM

Target: Signal transducer and activator of transcription 3 (Homo sapiens) (UniProt P40763)
Sequence (P40763 whole entry, looked up): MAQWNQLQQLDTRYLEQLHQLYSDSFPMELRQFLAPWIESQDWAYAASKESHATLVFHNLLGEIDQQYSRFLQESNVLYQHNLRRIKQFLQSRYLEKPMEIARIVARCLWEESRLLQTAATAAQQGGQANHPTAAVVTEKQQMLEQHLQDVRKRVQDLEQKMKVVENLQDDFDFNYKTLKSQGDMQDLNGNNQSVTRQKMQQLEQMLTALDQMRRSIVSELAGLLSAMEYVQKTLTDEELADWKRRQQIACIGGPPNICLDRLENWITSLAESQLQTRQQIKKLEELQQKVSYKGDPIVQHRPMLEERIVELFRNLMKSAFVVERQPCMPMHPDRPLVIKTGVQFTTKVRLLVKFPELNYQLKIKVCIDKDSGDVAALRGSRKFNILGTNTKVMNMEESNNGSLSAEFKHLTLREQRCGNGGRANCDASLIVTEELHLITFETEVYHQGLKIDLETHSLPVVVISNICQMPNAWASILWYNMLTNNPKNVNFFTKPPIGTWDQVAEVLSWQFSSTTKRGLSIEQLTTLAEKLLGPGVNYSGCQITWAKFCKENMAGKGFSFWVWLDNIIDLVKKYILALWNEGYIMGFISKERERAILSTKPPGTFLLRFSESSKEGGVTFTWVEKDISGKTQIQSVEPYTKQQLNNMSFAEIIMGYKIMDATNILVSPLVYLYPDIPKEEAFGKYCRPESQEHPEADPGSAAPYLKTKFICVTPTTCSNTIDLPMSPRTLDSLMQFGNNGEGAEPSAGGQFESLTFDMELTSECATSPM
Assay: ATG_STAT3_CIS: Attagene CIS-FACTORIAL HepG2 Assay for human Signal Transducer and Activator of Transcription 3 (STAT3) (AID 2282963)
Conditions: HepG2, Attagene cis-factorial STAT3 reporter transcription; actives raise or lower the signal
Outline: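 Readout is reporter transcript quantified by RT-PCR and capillary electrophoresis, with 6-FAM primer extension and HpaI digestion. Total RNA is taken 24 h after dosing transiently transfected HepG2 carrying cis-regulated reporter units. Bidirectional fit against DMSO.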

outcome, inactive:
CCCCNC(=O)NS(=O)(=O)c1ccc(N)cc1
CCOC(=O)c1ccccc1OC
CCCCCCCCCCN
CC1(C)C(=O)N(Br)C(=O)N1Cl
COc1ccc(O)cc1
CC(C)C1CCC(O)CC1 (stereo unspecified)
C=C(C)C(=O)O
CCCCCNCCCCC
COc1cc(C=O)ccc1OC(=O)C(C)C
O=C[C@H](O)[C@H](O)[C@H](O)CO
CCCCOCCOCCOCCOCCO
C=C[Si](OCC)(OCC)OCC
CCCCCCOC(=O)CCCCC
OCCOc1cccc(OCCO)c1
CCCCCCCCCCCCN(CCCCCCCCCCCC)CCCCCCCCCCCC
Cc1ccc(C(C)C)cc1O
CC(=O)[O][Al][O]C(C)=O
CCCCCCCCCCCCCCCC(=O)O
CC(=O)c1c(C)cc(C(C)(C)C)cc1C
CCCCCCCCCCCCCCCC(=O)OC[C@H](O)[C@H]1OC(=O)C(O)=C1O
CCCCCOC(=O)CCC
Nc1nc2ccc([N+](=O)[O-])cc2s1
CCCCCCCCCCCCCOS(=O)(=O)O
CCCCN
CC(C)=CCO
NCCCCCCN
C=C(C)C(=O)Nc1ccc(Cl)c(Cl)c1
O=S(=O)(O)NC1CCCCC1
CC(C)C(C)(C)C(C)(C)C(C)(C)S
C=C(C)C1CCC(C)CC1O (stereo unspecified)
CC(C)[C@@H]1CC[C@@H](C)CC1=O
CCCCCC(CO)CCC (stereo unspecified)
O=c1[nH]c(=O)n([C@H]2CCCO2)cc1F

System: not listed separately
Assay: ATG_TA_CIS: Attagene CIS-FACTORIAL HepG2 Assay for human TA Basal Promoter (AID 2282964)
Conditions: HepG2 Attagene CIS-factorial TA basal promoter reporter; actives raise or lower the signal
Outline: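 Transfected HepG2, 24 h compound exposure; RNA → RT-PCR → FAM primer extension → HpaI cut → CE fluorescence. Gain/loss-of-signal fitted against DMSO negative control. Background-control readout.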

outcome, inactive:
CCCCNC(=O)NS(=O)(=O)c1ccc(N)cc1
CCOC(=O)c1ccccc1OC
CCCCCCCCCCN
CC(C)(CO)[N+](=O)[O-]
CC1(C)C(=O)N(Br)C(=O)N1Cl
COc1ccc(O)cc1
CC(=O)Nc1ccc(CC(=O)O)cc1
CC(C)C1CCC(O)CC1 (stereo unspecified)
CCCCCNCCCCC
COc1cc(C=O)ccc1OC(=O)C(C)C
O=C[C@H](O)[C@H](O)[C@H](O)CO
CCCCOCCOCCOCCOCCO
C=C[Si](OCC)(OCC)OCC
CCCCCCOC(=O)CCCCC
OCCOc1cccc(OCCO)c1
C=C(C)[C@@H]1CC[C@@H](C)C[C@@H]1O
CCCCCCCCCCCCN(CCCCCCCCCCCC)CCCCCCCCCCCC
Cc1ccc(C(C)C)cc1O
CC(=O)[O][Al][O]C(C)=O
CCCCCCCCCCCCCCCC(=O)O
CC(=O)c1c(C)cc(C(C)(C)C)cc1C
CCCCCCCCCCCCCCCC(=O)OC[C@H](O)[C@H]1OC(=O)C(O)=C1O
C=C(C)C(=O)O[C@H]1C[C@@H]2CC[C@@]1(C)C2(C)C
CCCCCOC(=O)CCC
Nc1nc2ccc([N+](=O)[O-])cc2s1
CCCCCCCCCCCCCOS(=O)(=O)O
CCCCN
CC(C)=CCO
NCCCCCCN
C=C(C)C(=O)Nc1ccc(Cl)c(Cl)c1
O=S(=O)(O)NC1CCCCC1
CC(C)C(C)(C)C(C)(C)C(C)(C)S
C=C(C)C1CCC(C)CC1O (stereo unspecified)
CC(C)[C@@H]1CC[C@@H](C)CC1=O
CCCCCC(CO)CCC (stereo unspecified)
O=c1[nH]c(=O)n([C@H]2CCCO2)cc1F
